The whole screen tested about 220,000 compounds, of which about 8,200 (3.7%) were called active. The sample as a whole holds a higher share of actives than the screen did. A number with no mark means an inactive call.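 The calls were made as follows: active = compounds that reduced the stress-induced luciferase reporter signal by more than about 70% of percent inhibition (limit read from the data); inactive = the rest.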

This test in a line: blockers of ER-stress CHOP reporter expression – cell-based, unfolded protein response, luciferase reporter, primary screen (AID 2732).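 Also: 0% = tunicamycin plus vehicle and 100% = wells without tunicamycin.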 The following applies: CHO-K1 CHOP-promoter luciferase, tunicamycin-induced, 15-18 h; at 10 µM; stronger effect = higher value. In general terms: A reporter such as luciferase makes a cellular process visible.
By inhibition is commonly meant the change of the read-out against control, counted positive when it falls. Consider `COc1ccc(S(=O)(=O)N2CCCC2)c(C)c1C`, for which the inhibition is 31.7%.

`Cn1c(SCC(=O)c2ccc(F)cc2)nnc1-c1ccccn1`: the inhibition was 6.32%.

For the compound `CN(CC(=O)Nc1ccc(S(=O)(=O)N2CCCC2)cc1)Cc1ccc(Cl)c(Cl)c1`, the inhibition is 25.8%.

For the compound `CCc1ccc(S(=O)(=O)Nc2ccc(C)c(NS(C)(=O)=O)c2)cc1`, the inhibition is 16.4%.

For the compound `Cc1ccc(-n2ncc3c(N4CCN(c5ccc(F)cc5)CC4)ncnc32)c(C)c1`, the inhibition was 83.8% (active).

As to `CCOC(=O)c1cc(Sc2ccccc2N)cc(C(=O)OCC)n1`, the inhibition is 15.6%.

For the compound `CC(=O)Nc1nc2ccccc2n1Cc1ccc(C)cc1`, the inhibition was -14.1%.

Take `Cc1ccc(N=C2NC(=O)/C(=C/C=C/c3ccco3)S2)cc1C`: the inhibition is 84.4% (active).

In the case of `Cc1ccc(-n2c(=O)cc(N3CCN(Cc4ccccc4)CC3)[nH]c2=O)cc1`, the inhibition is -31.4%.

Regarding `COc1cccc(CC(=O)Nc2ccc(-c3csc(C)n3)cc2)c1`, the inhibition was 7.07%.

For the compound `FC(F)(F)c1cc(-c2ccco2)nc(NCc2ccc(Cl)cc2)n1`, the inhibition was 81.4% (active).

For the compound `O=C(NCc1cccnc1)c1ccc(CS(=O)(=O)c2ccc(Br)cc2)o1`, the inhibition is 61.7%.

Turning to `COc1ccc2[nH]c(C(=O)Nc3ccccc3Cl)cc2c1`, the inhibition is 2.73%.

On to `COc1ccccc1P(=O)(c1ccccc1)c1ccccc1NC(C)=O` (configuration not stated), for which the inhibition was 10.1%.

With `O=C(NNS(=O)(=O)c1ccccc1)c1cnn(-c2ccc(Cl)cc2)c1C(F)(F)F`, the inhibition is -3.7%.

For `CCC(C(=O)OCC(=O)Nc1c(Cl)cc(Cl)cc1Cl)c1ccccc1` (configuration not stated), the inhibition is 48.2%.

Consider `Cc1ccc(S(=O)(=O)NC(=O)Nc2nc(-c3ccc(F)c(F)c3)cs2)cc1`, for which the inhibition was 1.74%.

On to `COc1ccc(NC(=O)c2cn(-c3ccccc3)nc2SC)cc1`, for which the inhibition was 14.6%.

`Cc1noc(C)c1S(=O)(=O)N1CCCC(C(=O)Nc2nccs2)C1` (configuration not stated): the inhibition is 11.8%.

For the compound `Cc1ccc2nc(NC(=O)C3CCN(S(=O)(=O)c4ccc5c(c4)oc(=O)n5C)CC3)sc2c1`, the inhibition is 80.1% (active).

In the case of `CC[C@@H](C)[C@@H](C(=O)N1CCN(C(=O)OC(C)(C)C)CC1)n1cc(CCC(=O)O)nn1`, the inhibition was -7.63%.

For the compound `O=C(O)c1cccnc1Sc1ncnc2sc3c(c12)CCC3`, the inhibition was -7.08%.

For `Cc1cccc(NC(=O)c2nnn(-c3cccc(C(F)(F)F)c3)c2N)c1`, the inhibition is 70.6% (active).

`C=CCSC(CC)(CC)C(N)=O`: the inhibition is 4.32%.

In the case of `CCC1=C/C(=C\c2ccc3c(c2)OCO3)C(=O)S1`, the inhibition is 47.3%.

`N/C(=N\OC(=O)CCCC(=O)O)c1ncc(C(F)(F)F)cc1Cl`: the inhibition is 6.09%.

`C[n+]1ccccc1C1CCCC/C1=N\Nc1ccc([N+](=O)[O-])cc1[N+](=O)[O-]` (configuration not stated): the inhibition was 8.15%.

(Values after PubChem BioAssay AID2732 (Emory University Molecular Libraries Screening Center, 2010).)
